Experimental data from ChEMBL document CHEMBL1961873, “Compounds: GSK PKIS; Assays: Nanosyn kinase panel” (2012).

Legend:
[1] = target: High affinity nerve growth factor receptor (Homo sapiens) (UniProt P04629); details: at 1 µM;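 note: each value is the mean percent inhibition of TRKA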
[2] = target: BDNF/NT-3 growth factors receptor (Homo sapiens) (UniProt Q16620); details: at 0.1 µM
[3] = target: BDNF/NT-3 growth factors receptor (Homo sapiens) (UniProt Q16620); details: at 1 µM
[4] = target: NT-3 growth factor receptor (Homo sapiens) (UniProt Q16288); details: at 0.1 µM
[5] = target: NT-3 growth factor receptor (Homo sapiens) (UniProt Q16288); details: at 1 µM
[6] = target: T1, Tyrosine-protein kinase TXK (Homo sapiens) (UniProt P42681); details: at 0.1 µM
T1 sequence (whole entry): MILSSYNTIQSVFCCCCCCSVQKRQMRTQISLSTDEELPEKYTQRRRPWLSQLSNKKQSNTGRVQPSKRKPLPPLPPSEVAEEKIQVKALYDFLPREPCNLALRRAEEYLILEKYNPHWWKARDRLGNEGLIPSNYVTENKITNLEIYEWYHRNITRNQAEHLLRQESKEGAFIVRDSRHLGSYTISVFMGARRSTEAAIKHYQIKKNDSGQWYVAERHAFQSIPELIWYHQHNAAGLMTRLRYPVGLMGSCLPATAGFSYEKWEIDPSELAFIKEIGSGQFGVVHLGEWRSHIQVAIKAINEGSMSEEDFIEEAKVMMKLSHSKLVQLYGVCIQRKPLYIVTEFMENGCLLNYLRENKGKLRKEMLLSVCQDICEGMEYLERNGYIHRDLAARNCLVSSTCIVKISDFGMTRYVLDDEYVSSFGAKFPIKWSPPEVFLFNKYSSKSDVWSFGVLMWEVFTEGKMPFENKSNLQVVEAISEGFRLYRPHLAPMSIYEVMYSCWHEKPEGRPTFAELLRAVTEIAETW

[7] = target: T1, Tyrosine-protein kinase TXK (Homo sapiens); details: at 1 µM
[8] = target: Non-receptor tyrosine-protein kinase TYK2 (Homo sapiens) (UniProt P29597); details: at 0.1 µM;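 note: each value is a mean of the inhibition readings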
[9] = target: T2, Dual specificity protein kinase TTK (Homo sapiens) (UniProt P33981); details: at 1 µM;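 note: reported figures are mean TTK inhibition at 1 µM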
T2 sequence (whole entry): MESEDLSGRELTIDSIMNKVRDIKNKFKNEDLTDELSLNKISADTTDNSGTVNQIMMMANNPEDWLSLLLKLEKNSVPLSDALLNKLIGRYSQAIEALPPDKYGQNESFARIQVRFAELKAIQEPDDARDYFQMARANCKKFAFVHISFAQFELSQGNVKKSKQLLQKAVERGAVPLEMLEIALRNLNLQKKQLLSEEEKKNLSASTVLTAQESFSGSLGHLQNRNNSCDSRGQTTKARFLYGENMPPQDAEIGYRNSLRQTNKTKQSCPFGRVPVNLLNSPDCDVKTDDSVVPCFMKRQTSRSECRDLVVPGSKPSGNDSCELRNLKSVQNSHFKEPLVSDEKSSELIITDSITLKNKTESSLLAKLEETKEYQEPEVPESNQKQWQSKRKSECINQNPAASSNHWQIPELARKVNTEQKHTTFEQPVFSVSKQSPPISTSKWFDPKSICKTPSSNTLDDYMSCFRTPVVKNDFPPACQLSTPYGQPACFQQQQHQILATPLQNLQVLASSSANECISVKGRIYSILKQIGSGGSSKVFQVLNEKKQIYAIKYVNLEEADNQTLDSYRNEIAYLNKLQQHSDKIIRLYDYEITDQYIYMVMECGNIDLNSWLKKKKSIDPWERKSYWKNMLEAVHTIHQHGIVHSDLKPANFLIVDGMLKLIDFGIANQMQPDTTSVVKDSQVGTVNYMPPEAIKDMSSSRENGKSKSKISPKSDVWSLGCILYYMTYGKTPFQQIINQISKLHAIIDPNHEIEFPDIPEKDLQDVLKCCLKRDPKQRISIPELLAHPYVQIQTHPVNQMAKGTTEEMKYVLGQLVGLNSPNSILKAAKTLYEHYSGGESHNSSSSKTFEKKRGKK

[10] = target: T3, Aurora kinase A (Homo sapiens) (UniProt O14965); details: at 0.1 µM
T3 sequence (whole entry): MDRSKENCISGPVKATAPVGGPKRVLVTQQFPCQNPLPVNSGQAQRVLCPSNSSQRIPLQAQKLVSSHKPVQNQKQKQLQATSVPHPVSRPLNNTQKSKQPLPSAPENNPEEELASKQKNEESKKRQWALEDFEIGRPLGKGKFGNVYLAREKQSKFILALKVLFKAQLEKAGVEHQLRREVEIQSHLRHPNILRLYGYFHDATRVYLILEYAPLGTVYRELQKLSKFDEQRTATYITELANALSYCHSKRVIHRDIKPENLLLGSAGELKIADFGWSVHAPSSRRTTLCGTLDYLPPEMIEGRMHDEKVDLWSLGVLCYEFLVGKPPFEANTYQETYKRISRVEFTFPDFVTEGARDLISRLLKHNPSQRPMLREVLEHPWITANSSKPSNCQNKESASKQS

[11] = target: T3, Aurora kinase A (Homo sapiens); details: at 1 µM
[12] = target: Aurora kinase B (Homo sapiens) (UniProt Q96GD4); details: at 0.1 µM
[13] = target: Aurora kinase B (Homo sapiens) (UniProt Q96GD4); details: at 1 µM
[14] = target: T4, Aurora kinase C (Homo sapiens) (UniProt Q9UQB9); details: at 0.1 µM
T4 sequence (whole entry): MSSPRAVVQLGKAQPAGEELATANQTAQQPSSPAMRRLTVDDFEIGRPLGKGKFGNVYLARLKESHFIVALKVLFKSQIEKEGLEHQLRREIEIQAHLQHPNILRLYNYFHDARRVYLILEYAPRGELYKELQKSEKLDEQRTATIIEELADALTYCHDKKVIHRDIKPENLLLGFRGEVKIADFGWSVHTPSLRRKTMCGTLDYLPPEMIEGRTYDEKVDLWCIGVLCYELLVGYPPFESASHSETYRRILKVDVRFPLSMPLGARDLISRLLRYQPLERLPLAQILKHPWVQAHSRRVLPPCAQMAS

[15] = target: T4, Aurora kinase C (Homo sapiens); details: at 1 µM
[16] = target: Serine/threonine-protein kinase 10 (Homo sapiens) (UniProt O94804); details: at 0.1 µM
[17] = target: Serine/threonine-protein kinase 10 (Homo sapiens) (UniProt O94804); details: at 1 µM
[18] = target: T5, Mitogen-activated protein kinase kinase kinase kinase 2 (Homo sapiens) (UniProt Q12851); details: at 0.1 µM
T5 sequence (whole entry): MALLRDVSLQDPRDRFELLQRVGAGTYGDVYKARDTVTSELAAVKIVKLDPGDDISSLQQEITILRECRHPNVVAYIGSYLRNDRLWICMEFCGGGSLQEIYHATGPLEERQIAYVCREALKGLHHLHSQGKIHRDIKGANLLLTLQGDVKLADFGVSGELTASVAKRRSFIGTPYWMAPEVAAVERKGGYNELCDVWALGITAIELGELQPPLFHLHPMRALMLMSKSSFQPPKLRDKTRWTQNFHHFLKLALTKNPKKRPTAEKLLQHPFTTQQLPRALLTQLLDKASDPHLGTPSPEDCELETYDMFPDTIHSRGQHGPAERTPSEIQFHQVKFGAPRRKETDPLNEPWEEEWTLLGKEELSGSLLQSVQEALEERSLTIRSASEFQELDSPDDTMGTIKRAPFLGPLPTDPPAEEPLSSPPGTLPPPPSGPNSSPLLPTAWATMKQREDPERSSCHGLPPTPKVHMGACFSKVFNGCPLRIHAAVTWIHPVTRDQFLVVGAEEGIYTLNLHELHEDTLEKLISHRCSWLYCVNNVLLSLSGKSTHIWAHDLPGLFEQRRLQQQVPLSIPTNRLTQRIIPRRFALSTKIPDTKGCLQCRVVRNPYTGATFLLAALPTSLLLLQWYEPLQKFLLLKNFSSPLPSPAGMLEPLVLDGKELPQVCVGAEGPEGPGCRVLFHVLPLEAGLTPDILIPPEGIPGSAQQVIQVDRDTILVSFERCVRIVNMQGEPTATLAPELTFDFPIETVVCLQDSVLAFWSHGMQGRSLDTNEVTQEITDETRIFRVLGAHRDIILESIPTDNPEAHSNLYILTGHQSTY

[19] = target: T5, Mitogen-activated protein kinase kinase kinase kinase 2 (Homo sapiens); details: at 1 µM
[20] = target: Mitogen-activated protein kinase kinase kinase kinase 4 (Homo sapiens) (UniProt O95819); details: at 0.1 µM

Chain of High affinity nerve growth factor receptor (Homo sapiens) (P04629 33-796 limits assumed): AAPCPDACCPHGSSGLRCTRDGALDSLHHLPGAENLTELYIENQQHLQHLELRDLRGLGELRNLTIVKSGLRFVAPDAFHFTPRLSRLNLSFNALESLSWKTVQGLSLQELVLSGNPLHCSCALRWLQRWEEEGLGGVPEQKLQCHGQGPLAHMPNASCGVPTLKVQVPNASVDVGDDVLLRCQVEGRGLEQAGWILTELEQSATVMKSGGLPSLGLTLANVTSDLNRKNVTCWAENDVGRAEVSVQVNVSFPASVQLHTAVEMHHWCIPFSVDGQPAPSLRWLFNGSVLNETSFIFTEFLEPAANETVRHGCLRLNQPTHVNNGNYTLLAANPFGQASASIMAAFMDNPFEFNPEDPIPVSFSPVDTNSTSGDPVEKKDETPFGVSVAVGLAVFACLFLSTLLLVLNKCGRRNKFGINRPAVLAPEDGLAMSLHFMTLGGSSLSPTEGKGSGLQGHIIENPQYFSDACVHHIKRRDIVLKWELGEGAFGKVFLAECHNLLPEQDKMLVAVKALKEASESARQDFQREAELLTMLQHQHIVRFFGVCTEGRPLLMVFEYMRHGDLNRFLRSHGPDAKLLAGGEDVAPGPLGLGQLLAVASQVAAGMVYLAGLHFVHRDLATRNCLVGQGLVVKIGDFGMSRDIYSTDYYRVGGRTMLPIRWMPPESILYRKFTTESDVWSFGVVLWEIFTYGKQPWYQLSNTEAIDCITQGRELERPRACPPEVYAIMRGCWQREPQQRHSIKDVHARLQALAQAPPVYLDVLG
Chain of NT-3 growth factor receptor (Homo sapiens) (Q16288 32-839 limits assumed): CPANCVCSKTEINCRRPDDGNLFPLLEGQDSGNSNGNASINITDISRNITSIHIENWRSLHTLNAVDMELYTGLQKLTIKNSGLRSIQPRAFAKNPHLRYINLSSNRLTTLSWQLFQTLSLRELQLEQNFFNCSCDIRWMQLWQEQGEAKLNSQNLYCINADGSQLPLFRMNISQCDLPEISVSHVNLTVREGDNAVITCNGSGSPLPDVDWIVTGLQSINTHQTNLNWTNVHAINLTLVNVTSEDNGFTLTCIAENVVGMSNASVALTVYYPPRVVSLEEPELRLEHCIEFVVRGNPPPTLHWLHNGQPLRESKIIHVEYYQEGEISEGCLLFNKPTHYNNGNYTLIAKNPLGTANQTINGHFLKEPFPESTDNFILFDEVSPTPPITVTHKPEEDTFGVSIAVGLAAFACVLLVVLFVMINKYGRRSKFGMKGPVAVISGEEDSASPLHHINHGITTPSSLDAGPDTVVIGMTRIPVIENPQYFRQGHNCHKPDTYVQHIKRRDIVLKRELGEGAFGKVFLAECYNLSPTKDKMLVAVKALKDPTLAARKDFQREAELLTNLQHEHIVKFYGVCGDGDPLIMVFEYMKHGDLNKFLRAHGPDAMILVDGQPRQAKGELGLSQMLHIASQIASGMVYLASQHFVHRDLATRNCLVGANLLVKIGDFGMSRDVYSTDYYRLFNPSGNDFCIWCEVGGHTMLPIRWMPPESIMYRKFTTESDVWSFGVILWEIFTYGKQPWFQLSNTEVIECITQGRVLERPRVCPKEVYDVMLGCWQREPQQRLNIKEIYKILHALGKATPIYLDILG
Chain of Non-receptor tyrosine-protein kinase TYK2 (Homo sapiens) (P29597 whole entry): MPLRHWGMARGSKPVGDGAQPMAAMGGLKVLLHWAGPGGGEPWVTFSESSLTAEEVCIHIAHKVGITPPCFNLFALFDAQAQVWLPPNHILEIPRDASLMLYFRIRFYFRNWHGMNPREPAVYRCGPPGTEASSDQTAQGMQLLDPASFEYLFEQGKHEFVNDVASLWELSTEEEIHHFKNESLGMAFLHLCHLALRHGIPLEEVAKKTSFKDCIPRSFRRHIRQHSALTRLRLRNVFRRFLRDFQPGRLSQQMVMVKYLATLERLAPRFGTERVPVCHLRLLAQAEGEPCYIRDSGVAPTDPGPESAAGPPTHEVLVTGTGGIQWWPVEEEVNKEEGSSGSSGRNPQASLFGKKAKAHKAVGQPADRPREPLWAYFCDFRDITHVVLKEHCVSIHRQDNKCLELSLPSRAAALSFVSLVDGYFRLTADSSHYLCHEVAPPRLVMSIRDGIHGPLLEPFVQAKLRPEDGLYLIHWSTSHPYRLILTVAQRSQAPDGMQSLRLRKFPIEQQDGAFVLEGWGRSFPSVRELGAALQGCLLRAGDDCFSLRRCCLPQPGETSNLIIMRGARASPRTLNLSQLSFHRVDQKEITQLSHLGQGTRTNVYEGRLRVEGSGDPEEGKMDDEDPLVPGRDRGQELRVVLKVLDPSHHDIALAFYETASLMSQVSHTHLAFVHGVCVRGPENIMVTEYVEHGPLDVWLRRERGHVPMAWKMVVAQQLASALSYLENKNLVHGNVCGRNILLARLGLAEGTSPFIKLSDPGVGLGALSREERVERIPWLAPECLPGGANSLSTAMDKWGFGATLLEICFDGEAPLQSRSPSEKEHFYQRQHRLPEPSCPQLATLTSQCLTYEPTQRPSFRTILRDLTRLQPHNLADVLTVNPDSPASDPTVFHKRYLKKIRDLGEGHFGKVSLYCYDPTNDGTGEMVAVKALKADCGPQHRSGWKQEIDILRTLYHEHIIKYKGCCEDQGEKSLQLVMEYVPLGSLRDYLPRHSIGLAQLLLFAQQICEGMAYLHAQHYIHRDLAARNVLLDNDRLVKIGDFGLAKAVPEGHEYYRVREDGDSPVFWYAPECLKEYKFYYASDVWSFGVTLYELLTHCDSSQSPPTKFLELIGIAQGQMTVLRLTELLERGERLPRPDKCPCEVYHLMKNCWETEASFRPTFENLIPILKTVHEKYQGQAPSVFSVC
Chain of Aurora kinase B (Homo sapiens) (Q96GD4 whole entry): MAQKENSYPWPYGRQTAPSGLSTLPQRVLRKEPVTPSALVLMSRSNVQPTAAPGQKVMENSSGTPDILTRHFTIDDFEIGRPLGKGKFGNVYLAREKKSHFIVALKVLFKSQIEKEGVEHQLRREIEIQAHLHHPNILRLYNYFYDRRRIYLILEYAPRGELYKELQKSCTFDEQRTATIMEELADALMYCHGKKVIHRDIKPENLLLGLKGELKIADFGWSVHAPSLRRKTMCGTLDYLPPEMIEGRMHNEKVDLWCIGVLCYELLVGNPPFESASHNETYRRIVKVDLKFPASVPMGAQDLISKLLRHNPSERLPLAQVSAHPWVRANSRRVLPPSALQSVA
Chain of BDNF/NT-3 growth factors receptor (Homo sapiens) (Q16620 32-822 limits assumed): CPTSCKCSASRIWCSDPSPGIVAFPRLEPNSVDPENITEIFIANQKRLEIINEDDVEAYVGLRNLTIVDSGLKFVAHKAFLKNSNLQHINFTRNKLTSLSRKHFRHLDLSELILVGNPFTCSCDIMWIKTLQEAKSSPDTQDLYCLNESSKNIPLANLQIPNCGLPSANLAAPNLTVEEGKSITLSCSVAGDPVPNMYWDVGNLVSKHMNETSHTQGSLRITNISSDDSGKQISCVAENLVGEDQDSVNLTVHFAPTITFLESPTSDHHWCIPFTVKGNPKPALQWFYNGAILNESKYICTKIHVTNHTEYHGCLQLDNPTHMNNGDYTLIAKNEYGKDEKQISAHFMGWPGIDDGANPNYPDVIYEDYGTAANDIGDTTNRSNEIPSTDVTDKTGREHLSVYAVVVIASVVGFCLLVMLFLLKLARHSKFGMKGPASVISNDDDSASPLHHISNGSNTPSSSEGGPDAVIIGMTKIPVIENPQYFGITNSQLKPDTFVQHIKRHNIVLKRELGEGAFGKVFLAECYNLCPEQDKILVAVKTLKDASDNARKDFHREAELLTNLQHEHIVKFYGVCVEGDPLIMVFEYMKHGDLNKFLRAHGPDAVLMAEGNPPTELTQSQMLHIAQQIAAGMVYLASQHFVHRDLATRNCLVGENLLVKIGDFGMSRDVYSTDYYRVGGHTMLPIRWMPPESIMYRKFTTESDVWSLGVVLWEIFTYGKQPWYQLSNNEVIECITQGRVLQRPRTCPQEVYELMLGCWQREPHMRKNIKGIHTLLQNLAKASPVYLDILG
Chain of Serine/threonine-protein kinase 10 (Homo sapiens) (O94804 whole entry, looked up): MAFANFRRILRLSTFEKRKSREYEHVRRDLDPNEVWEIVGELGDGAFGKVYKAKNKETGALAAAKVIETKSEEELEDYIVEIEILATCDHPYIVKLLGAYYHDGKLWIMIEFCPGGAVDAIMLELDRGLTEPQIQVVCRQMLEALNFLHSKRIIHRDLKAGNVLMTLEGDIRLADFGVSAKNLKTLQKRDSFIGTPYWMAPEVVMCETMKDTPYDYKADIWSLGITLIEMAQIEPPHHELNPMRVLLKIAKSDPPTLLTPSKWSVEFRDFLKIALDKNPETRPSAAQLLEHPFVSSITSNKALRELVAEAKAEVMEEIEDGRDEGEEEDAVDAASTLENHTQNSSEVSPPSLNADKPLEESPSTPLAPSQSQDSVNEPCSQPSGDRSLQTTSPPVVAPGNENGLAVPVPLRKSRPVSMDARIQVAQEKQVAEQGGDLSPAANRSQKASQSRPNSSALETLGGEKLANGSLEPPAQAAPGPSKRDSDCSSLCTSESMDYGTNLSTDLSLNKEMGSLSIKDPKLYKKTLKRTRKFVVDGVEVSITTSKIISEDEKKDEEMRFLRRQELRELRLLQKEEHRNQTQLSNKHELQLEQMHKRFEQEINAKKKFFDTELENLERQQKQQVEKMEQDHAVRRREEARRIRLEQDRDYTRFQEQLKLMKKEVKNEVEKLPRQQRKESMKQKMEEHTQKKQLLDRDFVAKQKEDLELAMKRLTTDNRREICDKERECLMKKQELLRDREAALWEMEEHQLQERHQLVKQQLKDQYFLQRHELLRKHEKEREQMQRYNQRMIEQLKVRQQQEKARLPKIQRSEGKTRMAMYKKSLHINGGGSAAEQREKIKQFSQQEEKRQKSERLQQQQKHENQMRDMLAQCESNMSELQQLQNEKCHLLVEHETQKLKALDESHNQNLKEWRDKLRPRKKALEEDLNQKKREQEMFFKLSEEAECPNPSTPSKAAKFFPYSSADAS

SMILES | inhibition [1] [%] | inhibition [2] [%] | inhibition [3] [%] | inhibition [4] [%] | inhibition [5] [%] | inhibition [6] [%] | inhibition [7] [%] | inhibition [8] [%] | inhibition [9] [%] | inhibition [10] [%] | inhibition [11] [%] | inhibition [12] [%] | inhibition [13] [%] | inhibition [14] [%] | inhibition [15] [%] | inhibition [16] [%] | inhibition [17] [%] | inhibition [18] [%] | inhibition [19] [%] | inhibition [20] [%]
Fc1ccc(-c2ncn(C3CCNCC3)c2-c2ccnc(Oc3ccc(F)c(F)c3)n2)cc1 | 3.11 | 3.23 | 3.93 | 2.87 | 4.23 | -5.36 | 0.03 | -3.58 | 14 | -0.65 | -0.3 | -1.34 | 1.81 | -2.62 | 4.92 | 4.63 | 8.33 | 1.35 | 3.76 | 9.16
COc1cc(Nc2ncc3c(C)nc(-c4cccc(C(F)(F)F)c4)n3n2)cc(OC)c1OC | 7.83 | 4.54 | 16.5 | 4.76 | 11 | 3.45 | 16.6 | -1.61 | 14.4 | 2.65 | 36.2 | 4.06 | 14.4 | 1.2 | 11.3 | 6.36 | 12.5 | -0.1 | 7.98 | 11.3
Cc1ccc(NC(=O)c2ccoc2)cc1-c1ccc(C(=O)NCC2CC2)cc1 | 1.15 | 2.58 | 1.82 | 2.37 | 0.07 | -0.38 | 2.18 | -3.59 | 4.41 | 2.28 | 2.57 | 1.19 | 4.85 | 1.82 | 1 | 2.73 | 5.18 | -0.94 | 0.39 | 0.77
Fc1ccc(-c2ncn(C3CCNCC3)c2-c2ccnc(Oc3ccc(Oc4ccccc4)cc3)n2)cc1 | 5.66 | 2.54 | 2.27 | 2.44 | 1.66 | 8.91 | 5.95 | -1.07 | 7.56 | 2.89 | 0.96 | 4.04 | 3.66 | 0.06 | 0.55 | 5.52 | 6.96 | 2.54 | 9.5 | 4.44
O=C(Nc1n[nH]c2cc(-c3cc(F)ccc3F)ccc12)C1CC1 | 8.4 | 3.77 | 8.07 | 3.77 | 14 | 2.25 | 0.99 | -1 | 9.7 | 2.63 | 18.1 | 2.4 | 6.93 | 0.12 | 8.07 | 4.84 | 13.1 | 0.39 | 5.06 | 16.4
COC(=O)Nc1nc2ccc(Sc3ccc(NC(=O)Nc4cc(C(F)(F)F)ccc4F)cc3)cc2[nH]1 | 83 | 15.1 | 71.8 | 15.5 | 69.5 | 3.58 | 4.98 | -0.72 | 8.33 | 1.16 | 7.64 | 0.96 | 8.08 | 1.09 | 6.4 | 18.9 | 72.7 | 7.11 | 27.5 | 5
COc1cc2ncn(-c3cc(OCCc4ccccc4)c(C(N)=O)s3)c2cc1OC | 3.49 | 1.14 | 8.57 | 2.85 | 14.7 | 2.33 | 3.1 | -3.55 | 6.73 | 2.54 | 8.4 | 3.16 | 7.8 | 1.23 | 8.14 | 25 | 66.7 | 1.21 | 7.11 | 5.29
O=C(Nc1n[nH]c2nc(-c3ccco3)ccc12)C1CC1 | 3.29 | 0.95 | 2.36 | 1.6 | 5.42 | 2.21 | 2.84 | -1.75 | -0.72 | 2.22 | 11.4 | 1.7 | 8.39 | 1.88 | 7.39 | 4.1 | 9.62 | 0.49 | 4.84 | 4.17
COc1cccc(/C=N/Nc2ncnc3c2cnn3-c2cccc(OC)c2)c1 | 4.58 | 2.99 | 5.56 | 1.57 | 2.15 | 3.48 | 2.61 | -3.27 | 9.42 | 2.87 | 3.52 | 2.75 | 5.96 | 0.31 | 3.9 | 5.31 | 6.35 | -0.07 | 2.67 | 7.63
